Unmarked numbers belong to inactive results. Active and inactive are the calls of the source.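 Rule for the calls: active = thallium flux through the channel raised or lowered by more than 3 SD from vehicle-only wells, actives on both sides; inactive = the rest.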
What was measured:
Assay in all cases: BK channel mutant inhibitors and activators – cell-based, U2OS BacMam, thallium flux, beta subunits, selectivity assay, profiling panel (AID 1259406);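 note: initial slope of Thallos dye fluorescence rise after thallium is added; log ratio against the mean of 0.3% DMSO vehicle wells on the same plate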
[1] = tested on: F380Y; conditions: U2OS BacMam BK variants, at 30 µM
[2] = tested on: F380Y/beta1; conditions: U2OS BacMam BK variants, at 30 µM
[3] = tested on: F380Y/beta2Delta; conditions: U2OS BacMam BK variants, at 30 µM
[4] = tested on: F380Y/beta4; conditions: U2OS BacMam BK variants, at 30 µM
[5] = biological target: Calcium-activated potassium channel subunit alpha-1 (Homo sapiens) + Leucine-rich repeat-containing protein 26 (Homo sapiens) (UniProt Q12791+Q2I0M4); conditions: U2OS BacMam BK variants, F380Y/Slo1WT/gamma1, at 30 µM
[6] = tested on: R275C; conditions: U2OS BacMam BK variants, at 30 µM
[7] = tested on: R275C/beta1; conditions: U2OS BacMam BK variants, at 30 µM
[8] = tested on: R275C/beta2Delta; conditions: U2OS BacMam BK variants, at 30 µM
[9] = tested on: R275C/beta4; conditions: U2OS BacMam BK variants, at 30 µM
[10] = tested on: R275C/Slo1WT/beta2; conditions: U2OS BacMam BK variants, at 30 µM

Chain of Calcium-activated potassium channel subunit alpha-1 (Homo sapiens) + Leucine-rich repeat-containing protein 26 (Homo sapiens) (Q2I0M4 whole entry, looked up, one chain of several): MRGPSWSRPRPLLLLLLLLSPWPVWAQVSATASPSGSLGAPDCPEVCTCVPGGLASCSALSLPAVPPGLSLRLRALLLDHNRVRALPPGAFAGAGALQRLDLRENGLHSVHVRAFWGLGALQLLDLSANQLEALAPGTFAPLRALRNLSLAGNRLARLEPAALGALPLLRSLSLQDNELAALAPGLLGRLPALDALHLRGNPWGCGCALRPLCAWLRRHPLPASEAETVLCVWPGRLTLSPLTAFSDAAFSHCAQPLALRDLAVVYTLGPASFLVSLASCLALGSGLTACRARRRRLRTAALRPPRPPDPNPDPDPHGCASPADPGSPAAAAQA

| Compound | log fold change Tl+ flux [1] | log fold change Tl+ flux [2] | log fold change Tl+ flux [3] | log fold change Tl+ flux [4] | log fold change Tl+ flux [5] | log fold change Tl+ flux [6] | log fold change Tl+ flux [7] | log fold change Tl+ flux [8] | log fold change Tl+ flux [9] | log fold change Tl+ flux [10] |
| --- | --- | --- | --- | --- | --- | --- | --- | --- | --- | --- |
| O=C(Nc1ccccc1)OCc1cc(-c2ccccc2)c(C(F)(F)F)s1 | -0.0321 | -0.0201 | -0.0141 | -0.21 (active) | -0.173 (active) | -0.0877 (active) | -0.141 (active) | 0.0124 | -0.0566 | -0.0586 |
| CC(C)(C)OC(=O)N1CCC(c2nc(-c3ccc(Cl)s3)cs2)CC1 | 0.0108 | 0.0589 | -0.0352 | -0.0115 | -0.0565 | -0.00778 | 0.0364 | 0.0302 | 0.0463 | 0.0374 |
| CN1CCN(S(=O)(=O)c2ccc(CNC(=O)c3ccccc3)s2)CC1 | -0.0286 | -0.0353 | -0.0627 | -0.0096 | -0.0465 | 0.0435 | 0.0151 | -0.00195 | 0.00386 | -0.0258 |
| O=C(O)CSCC(=O)Nc1ccc(-c2nc3ccccc3s2)cc1 | -0.0115 | 0.19 (active) | -0.0257 | -0.0352 | 0.126 (active) | 0.0193 | 0.0504 | 0.0724 | 0.0271 | -0.022 |
| Cc1cc(Sc2nnc(N=CN(C)C)s2)c2ccccc2n1 | 0.0126 | 0.0257 | -0.0453 | -0.0187 | 0.011 | 0.0403 | 0.0231 | 0.0658 | 0.0604 | 0.0405 |
| O=S(=O)(Cc1nc(-c2ccc3c(c2)OCCO3)cs1)c1ccccn1 | -0.0443 | -0.0373 | 0.0231 | -0.00916 | -0.0733 | -0.0303 | -0.0291 | 0.0317 | -0.00702 | -0.0322 |
| CC(C)(C)c1ccc(Oc2ccc(NC(=O)Nc3cccs3)cn2)cc1 | -0.105 (active) | 0.131 (active) | -0.0118 | 0.0598 | 0.0627 | 0.0691 | 0.0982 | 0.0026 | 0.026 | -0.00521 |
| COC(=O)c1sc(-c2ccc(Cl)cc2)cc1NC(=O)c1ccc2nsnc2c1 | 0.0226 | 0.0354 | 0.0206 | 0.0283 | 0.00872 | 0.0185 | -0.00968 | -0.0231 | -0.00956 | 0.0403 |
| Cc1ccc(C(=O)CC(=CC(=C(C#N)c2ccc([N+](=O)[O-])cc2)c2ccc(C)cc2)c2ccccc2)cc1 | 0.00161 | 0.0132 | -0.0182 | -0.0433 | -0.0481 | -0.0132 | -0.025 | -0.0508 | -0.0482 | -0.0297 |
| COc1cc(C(F)(F)F)nc2ccc(C#CCOC(=O)Nc3cccc(Cl)c3)cc12 | -0.0208 | 0.0282 | -0.0312 | 0.0143 | -0.0274 | -0.0392 | -0.0781 | -0.0125 | -0.00958 | 0.0405 |
| FC(F)(F)COc1ccc(-c2nnc(SCc3ccccc3C(F)(F)F)o2)cn1 | 0.00456 | -0.0223 | -0.0257 | -0.0497 | -0.0179 | -0.0108 | 0.0313 | -0.0204 | 0.0273 | 0.0157 |
| CCCCCCCCCCCC(=O)N1CC(=O)NC(=O)C1 | -0.0479 | -0.037 | -0.0133 | -0.0202 | 0.0655 | -0.0151 | -0.0193 | 0.0154 | -0.0342 | 0.0104 |
| Cc1cc(N=CN(C)C)c2ccccc2n1 | 0.0195 | 0.00784 | 0.0182 | -0.00491 | 0.00683 | 0.0312 | 0.046 | 0.0104 | 0.0114 | -0.0666 |
| CC(=O)C1=C(C)Nc2ccccc2S1 | 0.0144 | -0.00709 | -0.0326 | -0.00774 | -0.000563 | 0.0464 | -0.0243 | -0.0168 | -0.00794 | 0.0465 |
| COC(=O)c1c(S(=O)(=O)N2CCOCC2)c(C)n(C)c1C | 0.000226 | 0.0187 | -0.00469 | 0.00738 | 0.0534 | -0.00135 | 0.0384 | 0.108 (active) | 0.0019 | -0.000777 |
| NC(=O)c1nnn(-c2ccc([N+](=O)[O-])cc2)c1-c1ccccc1 | 0.0114 | -0.0124 | 0.0187 | 0.0444 | 0.0451 | -0.0124 | -0.0135 | 0.0277 | 0.0182 | -0.00577 |
| O=c1c(Cl)c(N2CCOCC2)cnn1-c1cnc2ccccc2n1 | -0.0015 | 0.00611 | 0.0635 | 0.0417 | 0.0667 | 0.00311 | -0.0364 | 0.032 | -0.0173 | 0.0145 |
| CCOC(=O)CSc1nnc(OCC)n1-c1ccccc1 | -0.0276 | -0.00436 | 0.0123 | -0.00338 | 0.0529 | -0.0234 | 0.0181 | -0.0101 | -0.0109 | 0.0084 |
| CCOC(=O)Cn1c(=O)ccc2c(C)cc(C)nc21 | 0.0287 | -0.0128 | 0.0236 | -0.0078 | 0.0102 | -0.00247 | -0.0331 | 0.00136 | 0.00241 | -0.00135 |
| N#Cc1cccc(CSc2ncnc(N)n2)c1 | 0.00879 | 0.0215 | 0.00942 | -0.00378 | 0.019 | 0.0199 | -0.0244 | 0.0122 | 0.019 | 0.00642 |
| N#CC(CCC(=O)O)(CCC(=O)O)S(=O)(=O)c1ccccc1 | 0.0317 | 0.000152 | -0.0465 | -0.00447 | 0.0235 | 0.0374 | 0.0216 | 0.0211 | -0.014 | 0.0459 |
| Cc1ccc(C2=C(c3ccccc3)C(=O)C(c3ccccc3)=C2c2ccc(Cl)cc2)cc1 | -0.00103 | -0.0199 | 0.00394 | -0.0256 | 0.0117 | 0.0143 | -0.08 | 0.0554 | -0.0334 | -0.0207 |
| Cc1nn(Cc2nnc(-c3cc(C(F)(F)F)cc(C(F)(F)F)c3)o2)c(C)c1Br | -0.000532 | -0.0352 | -0.0793 | -0.0305 | -0.0495 | -0.0117 | -0.0379 | -0.0199 | 0.00363 | 0.0313 |
| Cc1nc(-c2ccccc2)sc1C(=O)NC(=O)c1ccccc1O | 0.0264 | 0.0766 | 0.0338 | 0.00645 | 0.146 (active) | 0.0501 | 0.0519 | 0.07 | 0.078 | 0.011 |
| O=C(Nc1c(S(=O)(=O)c2ccccc2)csc1Br)c1ccccc1Cl | -0.0373 | 0.0138 | -0.0509 | 0.0338 | 0.0104 | -0.0217 | 0.0155 | -0.0307 | 0.00756 | 0.0177 |
| COC(=O)C1=C(C)NC(C)=C(C(=O)OC)C1c1ccccc1 | -0.0145 | 0.00442 | -0.0123 | 0.0301 | 0.0229 | 0.00578 | 0.033 | -0.018 | 0.0507 | 0.0172 |
